USP17 block: inhibitors of human USP17 deubiquitinase; purified USP17, Ub-rhodamine cleavage fluorescence, 3 h; inhibition, % at 50 µM; 47,000 compounds, 6.5% hits; AID 1645855, 2021
USP30 block: inhibitors of human USP30 deubiquitinase. Ubiquitin carboxyl-terminal hydrolase 30 (Homo sapiens), Q70CQ3. purified USP30, Ub-rhodamine cleavage fluorescence. inhibition, % at 25 µM. 47,000 compounds, 5.3% hits. AID 1645860, 2021
Target sequence (Q70CQ3 whole entry, looked up): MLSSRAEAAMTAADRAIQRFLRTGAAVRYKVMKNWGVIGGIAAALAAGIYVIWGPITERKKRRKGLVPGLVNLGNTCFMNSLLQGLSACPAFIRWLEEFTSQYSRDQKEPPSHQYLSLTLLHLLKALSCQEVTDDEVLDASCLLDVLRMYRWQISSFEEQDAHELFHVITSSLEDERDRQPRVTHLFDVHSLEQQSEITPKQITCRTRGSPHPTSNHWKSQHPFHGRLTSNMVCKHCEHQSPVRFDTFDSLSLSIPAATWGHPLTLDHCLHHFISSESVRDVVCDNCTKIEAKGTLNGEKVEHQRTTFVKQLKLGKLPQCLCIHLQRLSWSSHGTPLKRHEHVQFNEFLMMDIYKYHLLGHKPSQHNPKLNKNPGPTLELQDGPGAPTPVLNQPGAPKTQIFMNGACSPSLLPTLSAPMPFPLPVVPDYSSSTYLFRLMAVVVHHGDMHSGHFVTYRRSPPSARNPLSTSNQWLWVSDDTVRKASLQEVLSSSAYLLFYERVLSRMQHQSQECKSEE
USP28 inh: inhibitors of human USP28 deubiquitinase | Ubiquitin carboxyl-terminal hydrolase 28 (Homo sapiens), Q96RU2 | purified USP28, Ub-rhodamine cleavage fluorescence, 30 min | inhibition, % at 25 µM | 47,000 compounds, 3% hits | AID 1645857, 2021
USP8 block: inhibitors of human USP8 deubiquitinase. 47,000 compounds, 4.2% hits. Ubiquitin carboxyl-terminal hydrolase 8 (Homo sapiens), P40818. purified USP8, Ub-rhodamine cleavage fluorescence, 30 min. AID 1645853, 2021. inhibition, % at 20 µM
Large screens that a line does not name were inactive. This is a sample that favours compounds with a hit; in the whole collection about 13% have one here. Rule as the data show it: active = inhibition above about 30%; inactive = the rest.

CCOC(=O)c1cc(C#N)c(NCc2ccc(Cl)cc2Cl)nc1-c1ccccc1	none
O=C1C[C@@H](O)[C@]2(O)CCO[C@@H]2C1	none
O=C(OCC(=O)N1CCC(Cc2ccccc2)CC1)c1ccc2c(c1)S(=O)(=O)N=C1CCCCCN12	USP30 block 48.6
Cc1nc(SCc2ccccc2)nc2c1CCN2c1ccccc1	none
Cc1ccccc1C(=O)Nc1ccc(Cc2ccc(NC(=O)c3ccccc3C)c(O)c2)cc1O	USP17 block 55, USP8 block 43
Cc1cccc(CC(=O)NC(C)(C)c2nc3c(c(C(N)=O)n2)OCO3)c1	none
CO[C@H]1/C=C/[C@@](C)(O)/C=C/C(=O)O[C@H](C)C(C)C(O)C/C=C/1C (some centres not stated)	none
O=C(NCCC1=CCCCC1)c1cccc(Nc2nc3ccccc3n3cnnc23)c1	none
O=C(Oc1ccc(F)cc1)c1cc(-c2ccc3c(c2)OCCO3)on1	USP8 block 55
COc1ccc(Cl)cc1C(=O)Nc1nnc2n1CCCS2	none
Cc1ccc(Cn2nnc3c(=O)n(Cc4nc(-c5ccc(C)cc5)no4)cnc32)cc1	USP17 block 34
Cc1ccc2c(C)nc(Nc3ncc4c(n3)CC(c3ccco3)CC4=O)nc2c1 (configuration not stated)	USP17 block 59, USP30 block 38, USP8 block 61
O=c1c(CN2CCC3(CC2)Nc2ccccc2C2=NCCN23)coc2ccccc12	none
Cc1noc(C)c1CNC(=O)c1ccc2c(c1)OCO2	none
CCCn1c(=O)c2sccc2n2c(CCC(=O)N3CCc4ccccc4C3)nnc12	USP8 block 87.4 (no result: USP17 block)
CS(=O)(=O)c1cccc(C(=O)Nc2sc3c(c2C(N)=O)CCCCC3)c1	none
Cc1cc(C(Nc2ccccn2)c2ccc(Cl)cc2)c(NC(=O)c2ccco2)s1 (configuration not stated)	USP8 block 35.2 (no result: USP17 block)
O=C1COc2ccccc2N1Cc1nc(-c2ccccc2)no1	none
O=C(Cn1c(C2CC(=O)N(Cc3ccc(F)cc3)C2)nc2ccccc21)N1CCCCC1 (configuration not stated)	none
Cc1ccc(-c2cc3c(=O)n(Cc4noc(CN5CCC(C)CC5)n4)ccn3n2)cc1	USP30 block 38
Cc1cccc(C(=O)Nc2cccc(SC(C(=O)Nc3ccc(Cl)c(C(=O)O)c3)c3ccccc3)c2)c1 (configuration not stated)	USP17 block 80.4, USP30 block 47.4, USP28 inh 44.3, USP8 block 43.9
Cc1ccccc1CNS(=O)(=O)c1cc(-c2[nH]ncc2C(=O)N(C)C)oc1C	none
COc1ccc(NC(=O)CCCCn2c(=O)[nH]c3ccccc3c2=O)cc1OC	none
COc1cc(C(=O)OCC(=O)N2CCC(Cc3ccccc3)CC2)c([N+](=O)[O-])cc1OC	USP30 block 44.1
O=C1C/C(=C\c2cccc(Cl)c2)Cc2ccccc21	USP30 block 39, USP28 inh 54, USP8 block 34
COc1ccc(C2=C(NCCc3ccc(S(N)(=O)=O)cc3)c3ccccc3C2=O)cc1	USP30 block 49, USP28 inh 31
Cc1ccc(C(=O)NCCc2nc(-c3ccc4c(c3)OCO4)n[nH]2)cc1F	USP17 block 46.6, USP30 block 68.8, USP8 block 31.9
CSc1ccccc1C(=O)Nc1sc2c(c1C(N)=O)CCC(C)C2 (configuration not stated)	USP17 block 80.0
O=C(c1nc(-c2cccc3[nH]ccc23)no1)N1CCCCC1	none
CCOc1ncccc1C(=O)OCC(=O)c1ccc(C)c(C)c1	USP28 inh 38
Cc1cc(C(F)(F)F)c2c(N)c(C(=O)Nc3cccc(C(F)(F)F)c3)sc2n1	none
Cc1cc(OCC(=O)Nc2ccccc2)nc(N2CCCC(C)C2)n1 (configuration not stated)	USP17 block 31
O=C1NC(=N/N=C/c2ccccc2)SC1Cc1cc(C(F)(F)F)ccc1Cl (configuration not stated)	USP17 block 35.8, USP30 block 35.2
O=c1c2ccccc2c(-c2nc(-c3cccnc3)no2)cn1-c1ccc(Cl)cc1	USP30 block 38
Cn1c(=O)c(C(=O)Nc2ccc(F)c(Cl)c2)cc2cccnc21	none
O=C(C1CCC1)N1C[C@H]2C[C@H]3[C@](C1)(CN(Cc1cccnc1)S3(=O)=O)O2	none
N#Cc1ccccc1NC(=O)c1ccccc1CCc1ccccc1	none
Nc1ncnc(SCc2c(F)cccc2Cl)n1	none
CCc1nc(SCC(=O)Nc2ccc(C)cc2C)c2oc3ccccc3c2n1	none
CCN(CC)S(=O)(=O)c1ccc2oc(N3CCOCC3)nc2c1	USP8 block 68
O=c1c(S(=O)(=O)c2cc(F)cc(F)c2)c[nH]c2cc(Cl)ccc12	USP17 block 51.6, USP8 block 79.9
CC(=O)Nc1nsc(N2CCC(C(=O)NCc3ccc(F)cc3)CC2)n1	none
CSc1ccccc1C(=O)Nc1sc2c(c1C(N)=O)CCCCC2	USP17 block 37.6
CC1(c2ccc3ccccc3c2)NC(=O)N(CC(=O)Nc2ccc3[nH]c(=O)[nH]c3c2)C1=O (configuration not stated)	none
O=C(Cn1c(=O)c2ccccc2c2ccccc21)Nc1ccc2c(c1)OCO2	USP17 block 53, USP30 block 82, USP28 inh 31, USP8 block 87
CCc1ccccc1NC(=O)CN1C(=O)C2CCCC2=Nc2ccccc21 (configuration not stated)	USP8 block 34.4
Cc1ccc(-c2nc(-c3ccccc3)c(S(=O)(=O)CC(=O)Nc3ccc(C)c(C)c3)[nH]2)cc1	USP17 block 37
Cc1[nH]c2ccccc2c1CCNC(=O)/C(=C/c1ccccc1)NC(=O)c1ccccc1	none
Cc1ccc(NC(=O)Cn2c(=O)nc(N3CCCC(C)C3)c3ccccc32)cc1 (configuration not stated)	none
O=C(Cn1c(=O)n(CC(=O)NC2CCCC2)c(=O)c2ccccc21)Nc1cc(Cl)ccc1Cl	USP17 block 43, USP30 block 65, USP28 inh 34, USP8 block 32
COC(=O)c1ccc(OCC2c3cc(OC)c(OC)cc3CCN2C(=O)Cc2ccc(F)cc2)cc1 (configuration not stated)	USP8 block 36
COCCn1c(SCC(=O)Nc2cccc3ccccc23)nc2ccccc21	none
CCOC(=O)c1ccc(NC(=O)CSc2nnc(CNC(=O)c3ccccc3F)o2)cc1	none
CCc1noc(-c2ccc(OCC(=O)Nc3cc(C)cc(C)c3)cc2)n1	USP30 block 44
O=C(O)c1ccccc1C(=O)Nc1ccc(SC(C(=O)Nc2cccc(Cl)c2)c2ccccc2)cc1 (configuration not stated)	USP17 block 51.3, USP28 inh 33.8
O=C(Nc1nc2c(s1)CCC2C(=O)Nc1ccc2c(c1)OCO2)c1ccccc1 (configuration not stated)	USP8 block 38

Bioassay records from PubChem.
